Results reported in ChEMBL document CHEMBL4888484, “Replenishing the malaria drug discovery pipeline: Screening and hit evaluation of the MMV Hit Generation Library 1 (HGL1) against asexual blood stage Plasmodium falciparum ,using a nano luciferase reporter read-out” (2022).
Where “and” joins values, the source holds several entries; their conditions need not be identical. Identical values can stand only once. In all, about 150,000 compounds went through this assay and about 540 (0.36%) showed an effect of 50% or more. This is one part of a sample in which strong results are shown more often than they occur.

System: Plasmodium falciparum
Experiment: Primary screen in NF54 nanoGlo assay, in single point, at 2uM, 72h; a lower Z score goes with more inhibition
Assay type: functional, Erythrocyte
Conditions: timepoint 72 hour

SMILES: O=C(c1cnn(Cc2ccccc2)c1)N1CCC[C@@H]1CO
- % Inhibition: 5%
- Z score: -0.66

SMILES: O=C(Nc1onc2c1CCC2)c1cccc2ccccc12
- % Inhibition: 20%
- Z score: -2.27

SMILES: Cc1nn(C)c(Cl)c1C(=O)Nc1ccc2ccccc2c1
- % Inhibition: 10%
- Z score: -1.64

SMILES: C[C@@H](c1nc(C(C)(C)C)no1)N1CCN(C(c2ccccc2)c2ccccc2)CC1
- % Inhibition: -18%
- Z score: 1.54

SMILES: Cc1cc(N(C)C)nc(NCCNC(=O)Nc2cccc(F)c2C)n1
- % Inhibition: 20%
- Z score: -2.61

SMILES: c1ccc(-c2nc(CN3CCCCCCC3)cs2)cc1
- % Inhibition: -10%
- Z score: 1.49

SMILES: Cn1c(-c2ccc(Cl)c(Cl)c2)c[n+](CC(=O)c2ccc(F)cc2)c1N
- % Inhibition: 37%
- Z score: -4.75

SMILES: CCOc1ccc(CN2CCC[C@@](F)(C(=O)N3CCOCC3)C2)cc1OC
- % Inhibition: -11%
- Z score: 0.93

SMILES: Cn1nccc1CNC(CO)CC(O)C(C)(C)C (stereo not given)
- % Inhibition: -3%
- Z score: 0.38

SMILES: O=C(CCS(=O)(=O)c1ccccc1)N1CC[C@H](Oc2cc(C(F)(F)F)ccn2)C1
- % Inhibition: -6%
- Z score: 1.09

SMILES: Cc1cccc(Cl)c1C(=O)NC(C1CCNCC1)[C@H]1C[C@H](O)C1 (stereo not given in full)
- % Inhibition: -9%
- Z score: 1.88

SMILES: Cc1nc2cc(NC(=O)c3ccccn3)ccc2o1
- % Inhibition: 11%
- Z score: -1.99

SMILES: COc1cccc(NC(=O)c2cc(C(=O)Nc3cccc(OC)c3)cc(N3C(=O)c4ccccc4C3=O)c2)c1
- % Inhibition: 18%
- Z score: -2.84

SMILES: Cc1ccccc1C(=O)N1[C@H](C(=O)NC2CC2)COC12CCN(C(=O)c1ccc(F)cc1)CC2
- % Inhibition: -2%
- Z score: 0.23

SMILES: CC1CCN(Cc2ccc(-c3ncnn3C(C)(C)C)o2)CC1
- % Inhibition: -6%
- Z score: 1.14

SMILES: C[C@@H](c1cccnc1)N(C)Cc1nc2c(s1)CCC2
- % Inhibition: -18%
- Z score: 3.45

SMILES: CCOc1ccc(C2c3[nH]c4ccccc4c3C[C@H]3C(=O)N(C4CCN(Cc5ccccc5)CC4)CC(=O)N23)cc1OC (stereo not given in full)
- % Inhibition: 79%
- Z score: -7.03

SMILES: Cc1nnc(CN(C)Cc2ccc3ccccc3n2)o1
- % Inhibition: -21%
- Z score: 2.06

SMILES: O=C(c1cccc2cc[nH]c12)N1C[C@@H]2[C@H](C1)[C@H]1CC[C@@H]2O1
- % Inhibition: 18%
- Z score: -1.92

SMILES: CC(=O)c1cc(-c2cc(O)cc(CC[C@H]3CCCCN3)c2)ccc1O
- % Inhibition: 78%
- Z score: -7.86

SMILES: COc1ccc(S(=O)(=O)N2CCC(n3cnnc3C)CC2)cc1Cl
- % Inhibition: -11%
- Z score: 1.63

SMILES: COc1cccc(C(=O)Nc2c3c(nc4ccccc24)CCCC3)c1
- % Inhibition: 1%
- Z score: -0.12

SMILES: CC(=O)N[C@H]1C[C@@H](c2cc(NCCCc3cccnc3)nc(C)n2)C1
- % Inhibition: -15%
- Z score: 2.91

SMILES: COc1cccc(-c2nc(C)c(C(=O)Nc3n[nH]c(CC(C)C)n3)s2)c1
- % Inhibition (2 µM): 82% and 77%

SMILES: Cc1cc2c(=O)c(C(=O)c3ccncc3)cn(CC(=O)NC3CCCCC3)c2cc1F
- % Inhibition: -1%
- Z score: 0.12

SMILES: O=C(N[C@H]1CCN(c2cnccn2)C[C@@H]1O)c1ccc2c(c1)OCO2
- % Inhibition: 0%
- Z score: 0.01

SMILES: O=S(=O)(Cc1ccc(OC(F)(F)F)cc1)Nc1cccnc1-n1cccn1
- % Inhibition: 2%
- Z score: -0.39

SMILES: c1ccc([C@@H]2CN(C3CC3)CC3(CCN(Cc4ccncc4)CC3)C2)cc1
- % Inhibition: -1%
- Z score: 0.23

SMILES: NC(=O)C1CCN(C(=O)Cc2ccc(-c3ccccc3)cc2)CC1
- % Inhibition: -4%
- Z score: 0.36

SMILES: CN(Cc1ccsc1)C(=O)c1cccs1
- % Inhibition: -2%
- Z score: 0.22

SMILES: O=c1nc2n(nc1-c1ccccc1)C1(CCCCC1)Nc1ccccc1-2
- % Inhibition: -10%
- Z score: 1.25

SMILES: CC1=Nc2ccccc2C12CCN(C(=O)Nc1cncc(F)c1)CC2
- % Inhibition: 11%
- Z score: -1.44

SMILES: COc1ccc(-c2cncc(CN3CCCC3)c2)cc1OC
- % Inhibition: -9%
- Z score: 1.71

SMILES: Cc1ccc(CCN2CCC[C@@H]2C(=O)O)cc1
- % Inhibition: 3%
- Z score: -0.5

SMILES: Cc1ccc2c(C(=O)N3CCCCC3)cc(-c3cncnc3)nc2c1C
- % Inhibition: 3%
- Z score: -0.37

SMILES: CC1CC(C(=O)N2CCN(C(=O)Cc3c[nH]c4ccccc34)CC2)C1 (stereo not given)
- % Inhibition: -3%
- Z score: 0.48

SMILES: CN(CC(c1ccccc1)c1ccccc1)[C@H]1COC[C@@H]1O
- % Inhibition: -10%
- Z score: 1.87

SMILES: CN(Cc1ccsc1)C(=O)c1cc2ccccc2[nH]1
- % Inhibition: 58%
- Z score: -6.32

SMILES: CCn1cc(C#N)c(=O)c2cc(F)c(N3CCN(Cc4ccccc4)CC3)cc21
- % Inhibition: 68%
- Z score: -7.22

SMILES: CCc1nn(C)cc1NC(=O)N1CCN(C(=O)c2ccc(F)cc2)CC1
- % Inhibition: 5%
- Z score: -0.74

SMILES: N#Cc1ncn(C[C@H]2CCC3(CCCCC3)O2)c1C#N
- % Inhibition: -10%
- Z score: 1.82

SMILES: O=S(=O)(c1ccc(Cl)s1)N1CCc2nc(-c3ccc(Cl)cc3)ncc2C1
- % Inhibition: -11%
- Z score: 1.78

SMILES: O=C(c1ccc(F)cc1)N1CCC(N2CCS(=O)(=O)CC2)CC1
- % Inhibition: -12%
- Z score: 1.04

SMILES: CC1CCN(c2nccnc2Oc2ccc(C(=O)NCc3ccccc3Cl)cc2)CC1
- % Inhibition: 67%
- Z score: -10.64

SMILES: Cc1ccc2c(c1)C(=O)N1CCCC1C(=O)N2CC(=O)NCC1CCCO1 (stereo not given)
- % Inhibition: -1%
- Z score: 0.1

SMILES: CNc1nc(N2C[C@H]3CC[C@@H](C2)N(C)C3=O)nc2c1CCC2
- % Inhibition: 6%
- Z score: -0.76

SMILES: COc1ccc2nc(O)c(C(=O)Nc3ccc4c(c3F)CCNC4)cc2c1
- % Inhibition: 99%
- Z score: -18.01

SMILES: c1ccc2cc(-c3ccc4ccccc4n3)ccc2c1
- % Inhibition: 41%
- Z score: -1.59

SMILES: Cc1cnccc1NCCNC1CCN(c2ccc3c(c2)CCC3)CC1
- % Inhibition: 85%
- Z score: -13.14

SMILES: Cc1ccc(CN2CCC3(CC2)c2nc[nH]c2CCN3C(=O)C2CCC2)cc1C
- % Inhibition: -14%
- Z score: 1.47

SMILES: CCN(C)C1(CNC(=O)c2ccc(-c3cc(F)ccc3O)cc2)CCCC1
- % Inhibition: 55%
- Z score: -0.99

SMILES: COc1ccc(-c2cc3n(n2)C[C@@](C)(C(=O)NCc2ccccc2)N(Cc2ccccc2Cl)C3=O)cc1
- % Inhibition: 17%
- Z score: -2.69

SMILES: COc1cccc(S(=O)(=O)N2CCCN(Cc3ccncc3)[C@H](c3ccccc3)CC(=O)NCC2)c1
- % Inhibition: 92%
- Z score: -7.9
